Data on twelve sequences can be found in publication PMC5700166.

Numbering of substitutions follows the chain as printed.

Assay in all cases: protein-binding microarray (PBM); PBM: ~300 nM protein, 6 mM HEPES pH 7.8, 80 mM KCl, 0.5 mM EDTA, 0.5 mM EGTA, 6% glycerol, 35 ng/ul poly-dIdC, 1% milk, 1 h, room temperature; Ap Aiptasia and Nv Nematostella (sea anemones) / Co Capsaspora / Aq Amphimedon (sponge) / Dm Drosophila / Hu human; RHD is the Rel homology domain; high values mean tight binding
Holding throughout (conditions): dsDNA, one strand shown

For experiment [1], the target named is T1, GST-Ap-NF-kB RHD (Exaiptasia pallida (Aiptasia), UniProt A0A913YAJ5 2-422).
T1 sequence: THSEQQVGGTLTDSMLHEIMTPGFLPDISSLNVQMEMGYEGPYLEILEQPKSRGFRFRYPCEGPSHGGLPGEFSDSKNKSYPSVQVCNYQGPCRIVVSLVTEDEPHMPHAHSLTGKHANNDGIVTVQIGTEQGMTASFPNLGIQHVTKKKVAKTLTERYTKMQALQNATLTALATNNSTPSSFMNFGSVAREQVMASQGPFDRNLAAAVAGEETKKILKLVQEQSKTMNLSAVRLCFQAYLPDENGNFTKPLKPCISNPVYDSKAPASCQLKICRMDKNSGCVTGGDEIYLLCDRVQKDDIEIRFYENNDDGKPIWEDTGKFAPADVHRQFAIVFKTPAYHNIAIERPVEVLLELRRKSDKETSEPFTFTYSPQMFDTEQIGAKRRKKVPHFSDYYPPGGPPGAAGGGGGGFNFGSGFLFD

For experiment [2], the target named is T2, GST-Nv-NF-kB (Cys allele) (Nematostella vectensis, UniProt E5G601 2-411).
T2 sequence: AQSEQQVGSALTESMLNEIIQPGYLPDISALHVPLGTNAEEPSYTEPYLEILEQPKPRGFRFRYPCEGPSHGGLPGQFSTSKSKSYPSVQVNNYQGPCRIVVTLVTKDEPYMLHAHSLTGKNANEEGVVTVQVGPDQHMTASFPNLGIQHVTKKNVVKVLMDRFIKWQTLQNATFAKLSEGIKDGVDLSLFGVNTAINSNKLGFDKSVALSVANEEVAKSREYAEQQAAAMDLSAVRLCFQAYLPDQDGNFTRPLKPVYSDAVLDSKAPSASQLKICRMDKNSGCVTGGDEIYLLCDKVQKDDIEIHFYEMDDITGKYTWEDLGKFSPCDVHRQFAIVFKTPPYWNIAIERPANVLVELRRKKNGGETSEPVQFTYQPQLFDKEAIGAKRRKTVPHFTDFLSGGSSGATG

For experiment [3], the target named is T3, GST-Nv-NF-kB (Ser allele) (Nematostella vectensis, UniProt A7UNT2 2-411).
T3 sequence: T2 sequence with Q21R, C66S, S207N, E215Q, V217A, E225K, A268E, D399E

The target in experiment [4] is T4, GST-Co-NF-kB (Capsaspora owczarzaki, UniProt F1ARL5 200-546).
T4 sequence: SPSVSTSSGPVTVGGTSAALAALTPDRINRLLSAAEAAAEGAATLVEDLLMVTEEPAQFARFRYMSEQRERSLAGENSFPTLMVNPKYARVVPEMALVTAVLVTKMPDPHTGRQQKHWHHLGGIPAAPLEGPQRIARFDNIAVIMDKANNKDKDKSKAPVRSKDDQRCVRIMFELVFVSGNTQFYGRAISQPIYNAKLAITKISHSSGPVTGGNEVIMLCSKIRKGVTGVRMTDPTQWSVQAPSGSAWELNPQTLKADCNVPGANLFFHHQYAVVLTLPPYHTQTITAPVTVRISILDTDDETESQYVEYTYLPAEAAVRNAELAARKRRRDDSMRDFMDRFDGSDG

In experiment [5] the target is T5, GST-Dm-Relish (Drosophila melanogaster, UniProt Q94527 99-473).
T5 sequence: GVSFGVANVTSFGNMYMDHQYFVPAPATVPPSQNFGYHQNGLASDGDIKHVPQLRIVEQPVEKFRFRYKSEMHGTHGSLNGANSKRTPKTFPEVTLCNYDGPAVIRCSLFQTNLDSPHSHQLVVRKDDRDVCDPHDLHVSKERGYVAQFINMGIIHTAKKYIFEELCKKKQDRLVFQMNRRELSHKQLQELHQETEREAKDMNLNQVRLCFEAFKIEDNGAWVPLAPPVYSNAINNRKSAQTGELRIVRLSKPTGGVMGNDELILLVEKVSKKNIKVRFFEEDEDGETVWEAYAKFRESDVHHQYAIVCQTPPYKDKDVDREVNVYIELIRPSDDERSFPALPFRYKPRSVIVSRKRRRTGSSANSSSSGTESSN

Experiment [6] concerns the target T6, GST-Aq-NF-kB (Amphimedon queenslandica, UniProt A9Y5G7 2-389).
T6 sequence: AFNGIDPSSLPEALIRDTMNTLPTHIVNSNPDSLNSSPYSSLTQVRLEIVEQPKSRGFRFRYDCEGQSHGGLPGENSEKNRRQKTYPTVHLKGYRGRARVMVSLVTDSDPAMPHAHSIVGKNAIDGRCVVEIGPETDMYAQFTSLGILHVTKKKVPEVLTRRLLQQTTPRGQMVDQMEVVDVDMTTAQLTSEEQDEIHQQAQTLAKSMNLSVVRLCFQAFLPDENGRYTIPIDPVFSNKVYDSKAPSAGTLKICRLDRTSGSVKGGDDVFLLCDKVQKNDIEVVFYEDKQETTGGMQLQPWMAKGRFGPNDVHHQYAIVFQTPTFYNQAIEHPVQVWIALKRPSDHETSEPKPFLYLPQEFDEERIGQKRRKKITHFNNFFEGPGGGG

As to “CCGATTAACATCAGGGAAAATCATGATGTTAATCGGGTCTTGATTCGCTTGACGCTGCTG”, the binding signal worked out at 3.91 z-score in experiment [1]; 5.72 z-score in experiment [2]; 7.02 z-score in experiment [3]; 4.62 z-score in experiment [4]; 1.46 z-score in experiment [5]; 5.1 z-score in experiment [6].

Regarding “CCGATTAACATCAGGGAAACTACTGATGTTAATCGGGTCTTGATTCGCTTGACGCTGCTG”, the binding signal in experiment [1] worked out at 3.54 z-score; in experiment [2] it was 4.2 z-score; in experiment [3] it was 4.47 z-score; in experiment [4] it was 3.89 z-score; in experiment [5], 5.85 z-score; in experiment [6], 5.64 z-score.

As for “CCGATTAACATCAGCCCCCCGTCTGATGTTAATCGGGTCTTGATTCGCTTGACGCTGCTG”, the binding signal in experiment [1] was 3.16 z-score; in experiment [2], 2.22 z-score; in experiment [3], 1.71 z-score; in experiment [4], 3 z-score; in experiment [5], 3.83 z-score; in experiment [6], 3.37 z-score.

Consider “CCGATTAACATCAAGGGGGGGTATGATGTTAATCGGGTCTTGATTCGCTTGACGCTGCTG”, for which the binding signal in experiment [1] worked out at 4.96 z-score; in experiment [2], 3.8 z-score; in experiment [3], 3.62 z-score; in experiment [4], 5.09 z-score; in experiment [5] it was 4.14 z-score; in experiment [6], 4.39 z-score.

As to “CCGATTAACATCAGAGTTTTCCCTGATGTTAATCGGGTCTTGATTCGCTTGACGCTGCTG”, the binding signal amounted to 3.96 z-score in experiment [1]; 5.58 z-score in experiment [2]; 6.71 z-score in experiment [3]; 4.75 z-score in experiment [4]; 1.89 z-score in experiment [5]; 4.65 z-score in experiment [6].

With “CCGATTAACATCACGTTTTTCCCTGATGTTAATCGGGTCTTGATTCGCTTGACGCTGCTG”, the binding signal in experiment [1] was 3.81 z-score; in experiment [2], 4.59 z-score; in experiment [3], 6.7 z-score; in experiment [4] it was 5.98 z-score; in experiment [5], 4.58 z-score; in experiment [6] it was 4.26 z-score.

Turning to “CCGATTAACATCAGGCGTTTCCCTGATGTTAATCGGGTCTTGATTCGCTTGACGCTGCTG”, the binding signal in experiment [1] is 2.18 z-score; in experiment [2], 3.27 z-score; in experiment [3], 2.59 z-score; in experiment [4], 1.83 z-score; in experiment [5], 1.54 z-score; in experiment [6], 4.39 z-score.

Consider “CCGATTAACATCAACCTCCCCCCTGATGTTAATCGGGTCTTGATTCGCTTGACGCTGCTG”, for which the binding signal was determined as 5.79 z-score in experiment [1]; 3.9 z-score in experiment [2]; 3.61 z-score in experiment [3]; 6.38 z-score in experiment [4]; 4.38 z-score in experiment [5]; 4.25 z-score in experiment [6].

Consider “CCGATTAACATCAGGGAAAAACCTGATGTTAATCGGGTCTTGATTCGCTTGACGCTGCTG”, for which the binding signal was found to be 5.74 z-score in experiment [1]; 7.26 z-score in experiment [2]; 7.89 z-score in experiment [3]; 3.82 z-score in experiment [4]; 8.13 z-score in experiment [5]; 9.06 z-score in experiment [6].

“CCGATTAACATCACATCTTCCCCTGATGTTAATCGGGTCTTGATTCGCTTGACGCTGCTG”: the binding signal in experiment [1] stood at 4.99 z-score; in experiment [2], 6.11 z-score; in experiment [3], 7.12 z-score; in experiment [4] it was 6.39 z-score; in experiment [5] it was 2.45 z-score; in experiment [6], 4.78 z-score.

With “CCGATTAACATCAAACTTTTCCCTGATGTTAATCGGGTCTTGATTCGCTTGACGCTGCTG”, the binding signal in experiment [1] stood at 3.37 z-score; in experiment [2], 5.66 z-score; in experiment [3], 6.83 z-score; in experiment [4], 4.78 z-score; in experiment [5], 1.45 z-score; in experiment [6], 4.63 z-score.

For the sequence “CCGATTAACATCAACCAATTCCCTGATGTTAATCGGGTCTTGATTCGCTTGACGCTGCTG”, the binding signal in experiment [1] is 2.49 z-score; in experiment [2], 3.94 z-score; in experiment [3], 3.98 z-score; in experiment [4], 1.83 z-score; in experiment [6] it was 3.16 z-score.
